Hits are enriched below; roughly 0.74% of the tested compounds scored in any of these assays.
TSHR antagonist: Antagonists of the Thyroid Stimulating Hormone Receptor: HTS campaign; TSHR-expressing cells, TSH-stimulated cAMP HTRF, 2 h; hits give low values; hit rate 0.2% among 330,000; AID 504810, 2011; activity change, negative = inhibition, % at 11.5 µM; Thyrotropin receptor (Homo sapiens), P16473;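 active means activity change below a set negative limit, meaning inhibition stronger than a set level, cut at about -70% in these data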
Target sequence (P16473 whole entry, looked up): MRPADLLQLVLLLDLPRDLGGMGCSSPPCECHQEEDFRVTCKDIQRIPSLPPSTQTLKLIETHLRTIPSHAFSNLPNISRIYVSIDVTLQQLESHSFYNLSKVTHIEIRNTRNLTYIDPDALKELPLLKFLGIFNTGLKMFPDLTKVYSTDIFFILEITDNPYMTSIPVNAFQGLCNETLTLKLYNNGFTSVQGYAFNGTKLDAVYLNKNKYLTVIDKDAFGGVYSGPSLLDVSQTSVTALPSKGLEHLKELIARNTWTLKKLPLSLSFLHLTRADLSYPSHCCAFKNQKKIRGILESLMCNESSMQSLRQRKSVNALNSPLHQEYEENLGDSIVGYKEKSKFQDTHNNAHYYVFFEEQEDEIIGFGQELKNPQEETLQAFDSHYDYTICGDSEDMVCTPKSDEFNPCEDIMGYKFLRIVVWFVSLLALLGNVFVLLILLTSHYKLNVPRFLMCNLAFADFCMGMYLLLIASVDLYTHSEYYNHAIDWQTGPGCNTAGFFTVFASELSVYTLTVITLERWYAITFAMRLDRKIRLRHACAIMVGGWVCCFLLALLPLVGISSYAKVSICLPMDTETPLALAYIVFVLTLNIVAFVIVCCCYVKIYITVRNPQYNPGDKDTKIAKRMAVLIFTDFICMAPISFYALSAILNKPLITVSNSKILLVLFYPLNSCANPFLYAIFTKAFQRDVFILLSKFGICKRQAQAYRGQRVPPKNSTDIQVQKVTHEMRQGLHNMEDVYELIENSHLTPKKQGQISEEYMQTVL
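Antagonism was scored as loss of TSH-driven cAMP in TSHR cells, stimulated with 4nM TSH (EC80) for 2 hours at 37 deg C and detected by homogeneous HTRF competition immunoassay.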
CCT chaperon mod: High-Throughput Screening for Modulators of Cytosolic Chaperonin Activity; purified chaperonin ATPase assay, HTRF ADP detection, 30 min; activity change, % (concentration not given with the values), hits read low; hit rate 0.3% among 360,000; in the data active means activity change below about -30%
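Nucleotide hydrolysis assay: TRiC at 20–40 nM final (set by batch activity) with 10 uM ATP, 30 min at 37 °C, in presence of 76 uM compound. Detection by competitive ADP HTRF, 30 min ambient.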
TCR activator: Activators of T cell receptors: qHTS campaign. primary human leukocytes, anti-CD3, IL-2 HTRF, 48 h. Potency, µM (titrated, usually from 9.22 µM), actives largely listed as activators. 330,000 tested, under 10 active; active means well fitted activation curve with a large enough effect
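1) Mix primary human leukocytes, a-CD3 beads and compound. 2) Incubate 48 hr. 3) Add HTRF IL-2 reagents (a-IL-2-K, a-IL-2-d2).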
Akt phos inh: HTS Assay for Inhibitors of Akt Phophorylation: Primary Screen. Neuro2A IGF-stimulated pAkt S473 HTRF, 20 min; hits give low values. activity change, % for hits at 50 µM. hit rate 0.32% among 360,000. AID 651550, 2012; in the data active means activity change below about -80%
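Neuro2A cells in DMEM with 0.5% FBS, overnight at 37 deg C, given compound at single 50 µM final, then IGF (6 nM final) for 20 min at 37 deg C. Lysed; phospho-Akt Ser473 by HTRF after 24 h, 665/615 ratio.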
A number is an active result.

For CCN=C1S/C(=C/c2ccc(-c3ccc(F)cc3)o2)C(=O)N1CC the results were TSHR antagonist inactive, CCT chaperon mod inactive, TCR activator inactive and Akt phos inh inactive.
`O=C(CN1CCCCC1)N1CCCc2c1c(=O)oc1ccc(OCc3ccccc3)cc21` gave TSHR antagonist inactive, CCT chaperon mod inactive, TCR activator inactive and Akt phos inh -119%.
Screening CCCNC(=O)N1CCN(Cc2ccco2)CC1 returned TSHR antagonist inactive, CCT chaperon mod -63, TCR activator inactive and Akt phos inh inactive.
Screening Cc1ccc(-c2ccc(=O)n(Cc3cccc(Br)c3)n2)cc1 returned TSHR antagonist inactive, CCT chaperon mod inactive, TCR activator inactive and Akt phos inh inactive.
Cc1ccc(-c2nn(-c3ccccc3)cc2CSC(=N)N)cc1 was read as TSHR antagonist inactive, CCT chaperon mod -59, TCR activator inactive and Akt phos inh inactive.
For O=C(COC(=O)c1cnccn1)Nc1cc(S(=O)(=O)N2CCOCC2)ccc1Cl the results were TSHR antagonist inactive, CCT chaperon mod inactive, TCR activator inactive and Akt phos inh inactive.
For CC1(C)N([O-])C(c2cccs2)=C[N+]1=O the results were TSHR antagonist inactive, CCT chaperon mod inactive, TCR activator inactive and Akt phos inh -124%.
`Clc1cnc(N/N=C/c2cccs2)c(Cl)c1` gave TSHR antagonist inactive, CCT chaperon mod inactive, TCR activator inactive and Akt phos inh -104%.
`N#CC1(NC(=O)COc2ccccc2[N+](=O)[O-])CCCCC1` gave TSHR antagonist inactive, CCT chaperon mod inactive, TCR activator inactive and Akt phos inh inactive.
Screening CC(C)Oc1ccc(C(=O)NCc2cccnc2)cc1 returned TSHR antagonist inactive, CCT chaperon mod inactive, TCR activator inactive and Akt phos inh -119%.
`CC1CCN(S(=O)(=O)c2ccc([N+](=O)[O-])cc2)CC1` gave TSHR antagonist inactive, CCT chaperon mod inactive, TCR activator inactive and Akt phos inh inactive.
NC(=O)C1CCN(CC(=O)Nc2ccccc2Sc2ccc(Cl)cc2)CC1 was read as TSHR antagonist inactive, CCT chaperon mod inactive, TCR activator inactive and Akt phos inh inactive.
COc1cccc(NC(=O)CN2CCN(c3ccccc3F)CC2)c1 was read as TSHR antagonist inactive, CCT chaperon mod inactive, TCR activator inactive and Akt phos inh -109.9%.
Screening Cc1ccc2cc(CN(C(=O)c3ccco3)c3ccccc3C)c(=O)[nH]c2c1 returned TSHR antagonist inactive, CCT chaperon mod inactive, TCR activator inactive and Akt phos inh -112.0%.
`Cc1ccccc1OCc1n[nH]c(=S)n1-c1cccc(Cl)c1` gave TSHR antagonist inactive, CCT chaperon mod inactive and Akt phos inh inactive.
Screening CC(=O)c1c(C)nc(-c2ccc(Cl)cc2)nc1NC(=O)C(C)C returned TSHR antagonist inactive, CCT chaperon mod -74, TCR activator inactive and Akt phos inh inactive.
For Cc1cc(-c2onc(C)c2C(=O)O)no1 the results were TSHR antagonist inactive, CCT chaperon mod inactive, TCR activator inactive and Akt phos inh inactive.
`CC(C)NC(=O)c1sc2nc(-c3cccs3)cc(-c3cccs3)c2c1N` gave TSHR antagonist inactive, CCT chaperon mod inactive, TCR activator inactive and Akt phos inh -94%.
`Cc1ccc(S(=O)(=O)c2ccc(Cl)cc2)cc1S(N)(=O)=O` gave TSHR antagonist inactive, CCT chaperon mod -71.1, TCR activator inactive and Akt phos inh inactive.
For CS(=O)(=O)c1ncc(Cl)c(C(=O)Nc2ccc(OC(F)F)cc2)n1 the results were TSHR antagonist -74, CCT chaperon mod inactive, TCR activator inactive and Akt phos inh inactive.
Screening CCCCN(CCCC)c1ncnc2nc[nH]c12 returned TSHR antagonist inactive, CCT chaperon mod inactive, TCR activator inactive and Akt phos inh inactive.
Screening CCCSC1=C(C#N)C(c2cccs2)C(C(=O)Nc2ccccc2)=C(C)N1 (stereo not given) returned TSHR antagonist -78.7, CCT chaperon mod inactive, TCR activator inactive and Akt phos inh inactive.
CCCSc1nsc(NC(=O)CC)n1 was read as TSHR antagonist inactive, CCT chaperon mod inactive, TCR activator inactive and Akt phos inh inactive.
For CC(C)C[C@@H](CN1CCC[C@@H]1CN1C(=S)NC[C@@H]1Cc1ccc(O)cc1)N1C[C@H](Cc2ccc(O)cc2)N(CC2CCCCC2)C1=S the results were CCT chaperon mod inactive and Akt phos inh inactive.
For O=C(NCCc1ccccc1)C1CCC(=O)N1CCc1ccccc1 (stereo not given) the results were TSHR antagonist inactive, CCT chaperon mod inactive, TCR activator inactive and Akt phos inh inactive.
NC(=O)NC(CC(=O)N1CCc2ccccc2C1)c1ccc(Cl)cc1 (stereo not given) was read as TSHR antagonist inactive, CCT chaperon mod inactive, TCR activator inactive and Akt phos inh inactive.
`COc1ccc(NC(=O)NC(C)(C(F)(F)F)C(F)(F)F)cc1` gave TSHR antagonist inactive, CCT chaperon mod -79, TCR activator inactive and Akt phos inh inactive.
`Cc1ccc(CNC(=O)C2c3ccccc3C(=O)N3CCc4ccccc4C23)o1` (stereo not given) gave TSHR antagonist inactive, CCT chaperon mod inactive, TCR activator inactive and Akt phos inh -100.1%.
CCCSc1nsc(NC(=O)C(c2ccccc2)c2ccccc2)n1 was read as TSHR antagonist -80, CCT chaperon mod inactive, TCR activator inactive and Akt phos inh inactive.
CC(=O)c1c(C)nc(-c2ccccc2)nc1NC(=O)C(C)C was read as TSHR antagonist inactive, CCT chaperon mod inactive, TCR activator inactive and Akt phos inh inactive.
For O=S(=O)(c1ccccc1F)N1CCN(CCc2ccccc2)CC1 the results were TSHR antagonist inactive, CCT chaperon mod inactive, TCR activator inactive and Akt phos inh inactive.
Screening CCS(=O)(=O)c1ncc(Cl)c(C(=O)Nc2ccc(S(=O)(=O)N(C)c3ccccc3)cc2)n1 returned TSHR antagonist -92, CCT chaperon mod inactive, TCR activator inactive and Akt phos inh inactive.
Screening COc1cccc(N2C(=O)CC(c3c[nH]c4ccccc34)C2=O)c1 (stereo not given) returned TSHR antagonist inactive, CCT chaperon mod inactive, TCR activator inactive and Akt phos inh -102%.
Screening CCOC(=O)CSc1nc(C)c(CC)c(C)c1C(N)=O returned TSHR antagonist inactive, CCT chaperon mod -62, TCR activator inactive and Akt phos inh inactive.
`CCn1cc(/C=C(\NC(=O)c2ccccc2F)C(=O)N2CCN(C)CC2)c2ccccc21` gave CCT chaperon mod inactive and Akt phos inh inactive.
For COc1ccc(-c2cc3nc(C)n(N)c(=O)c3s2)cc1 the results were TSHR antagonist inactive, CCT chaperon mod inactive, TCR activator inactive and Akt phos inh inactive.
Screening COc1ccc(C2C(C(=O)c3ccco3)=C(O)C(=O)N2CCc2ccccc2)cc1OC (stereo not given) returned TSHR antagonist inactive, CCT chaperon mod inactive, TCR activator inactive and Akt phos inh inactive.

Screens as filed in PubChem.
